Screening results as filed in PubChem BioAssay.
HCMV antiviral: blocks human cytomegalovirus replication | HFF cells, HCMV-luciferase reporter, 72 h; active compounds read low | 410,000 tested, 4.5% active | activity change, negative = inhibition, % at 57.5 µM; in the data active means activity change below about -60%; inconclusive means no clear call, values can overlap the other calls; inactive means above about -39%
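After 16 h attachment at 37C, HFF cells received test compound and HCMV-luciferase (1 PFU/cell); reporter luminescence read 72 h later, data normalized against buffer-only and known inhibitor Salinomycin.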
Pf growth 48h: inhibits P. falciparum growth in the first generation, 48 h; P. falciparum luciferase growth in erythrocytes, 48 h; Potency, µM (top dose mostly 28.7 µM), usual class: inhibitors; 310,000 tested, 5.9% active; AID 504832
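Read-out is firefly luciferase luminescence from an integrated reporter in P. falciparum, so falling signal marks reduced parasite growth. Infected erythrocytes were at 2% hematocrit and 0.1% parasitemia (final) in Albumax-supplemented RPMI 1640.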
Marburg entry inh: blocks Marburg virus binding to or entry into cells; AID 540276; Potency, µM (series often up to 37.8 µM), most hits filed as inhibitors; Marburg virus pseudotyped entry inhibition, cell reporter; 300,000 tested, 1.8% active; calls by dose curve; tested in HEK293 cells
HCV inhibitor: HCV inhibition. Huh7.5.1 HCVcc-Cre infection, luciferase reporter, 44 h. Potency, µM (top dose mostly 41.8 µM), usual class: inhibitors. 340,000 tested, 3.4% active. AID 651820
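After 44 h co-culture of compound, cells and HCVcc-Cre (~0.5 moi), substrate is added for 15 min at room temperature and luciferase measured over 15 sec. Cells were seeded at 1,000/well and pre-cultured 4 h.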
Pf growth 96h: P. falciparum growth inhibition at 96 hours. AID 504834. Potency, µM (top dose mostly 28.7 µM), usual class: inhibitors. P. falciparum luciferase reporter growth, 96 h. 320,000 tested, 6.9% active
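Parasite growth measured via integrated firefly luciferase reporter in P. falciparum. Infected erythrocytes at 2% hematocrit, 0.05% parasitemia final were treated 96 hours at 37 C under 5% CO2, and luminescence was read.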
Lassa entry inh: inhibitors of Lassa virus binding or cell entry | 300,000 tested, 1.2% active | Lassa virus pseudotype entry inhibition, cell reporter | Potency, µM (highest dose often 37.9 µM), most hits filed as inhibitors | AID 540256; calls by dose curve; tested in HEK293 cells; further: nearly all actives have a fitted effect of over 50% in size
Large screens that a line does not name were inactive. Only some compounds are listed: those with a hit (about 14% of all), similar ones and a draw of the others. Unless noted, the call rests on the fitted dose curve; in most records, active means well fitted inhibition curve with a large enough effect; inconclusive means small, poorly fitted or top-dose-only effect, or another doubt; inactive means no such curve, though single readings can be large or run the other way.

CCN(C(=O)CSc1nc2ccccc2o1)c1c(N)n(Cc2ccccc2)c(=O)[nH]c1=O	none
CC1Cc2nc(SCC(=O)Nc3ccc4c(c3)OCO4)n(-c3ccc(F)cc3)c(=O)c2S1 (stereo not drawn)	Pf growth 48h 1.7µM, Pf growth 96h 3.7µM (no result: Lassa entry inh)
Cc1cc2cc(CNC(=O)Nc3cccc(Cl)c3)ccc2n1C	none (no result: Marburg entry inh, Lassa entry inh)
O=C(NC(=O)N1CCN(C(c2ccccc2)c2ccccc2)CC1)c1ccccc1	Pf growth 48h 13.1µM, Marburg entry inh inconclusive, HCV inhibitor inconclusive, Pf growth 96h inconclusive, Lassa entry inh inconclusive
Cn1c(=O)c2nc(SCC(=O)Nc3ccc(Cl)c(Cl)c3)n(C)c2n(C)c1=O	none (no result: Pf growth 48h, Marburg entry inh, HCV inhibitor, Pf growth 96h)
O=S(=O)(N1CCOCC1)N1CCCN(S(=O)(=O)N2CCOCC2)CC1	none
CCSC1=NC2(CCN(C(=O)NC3CCCCC3)CC2)N=C1c1ccc(C)cc1	Lassa entry inh inconclusive (no result: Pf growth 48h, Marburg entry inh, HCV inhibitor, Pf growth 96h)
COc1ccc(-n2c(Cc3ccccc3)nnc2SCC(=O)N2CCCc3ccccc32)cc1	Pf growth 48h 11.7µM, HCV inhibitor inconclusive, Pf growth 96h inconclusive
COc1ccc(CCC(=O)N2CCN(c3ccc([N+](=O)[O-])cc3)CC2)cc1OC	HCMV antiviral -67.7, Marburg entry inh inconclusive, HCV inhibitor 31.6µM, Pf growth 96h inconclusive
COc1ccccc1C(CNc1ccc(S(=O)(=O)N2CCCC2)cc1[N+](=O)[O-])N(C)C (stereo not drawn)	HCMV antiviral inconclusive, Marburg entry inh inconclusive, Pf growth 96h inconclusive
CCC(C)(C)n1nnnc1C(c1ccc(C)cc1)N1CCN(C(=O)c2ccco2)CC1 (stereo not drawn)	Pf growth 48h inconclusive
CC(C)Cc1nn2c(=O)cc(COC(=O)c3cccc(NC(=O)c4cccs4)c3)nc2s1	none (no result: Pf growth 48h, Marburg entry inh, HCV inhibitor, Pf growth 96h)
CCOc1ccccc1C1NC(=O)NC(C)=C1C(=O)OC1CCCC1C (stereo not drawn)	HCMV antiviral -68, Pf growth 48h inconclusive, Marburg entry inh inconclusive, Pf growth 96h inconclusive, Lassa entry inh inconclusive
Cc1ccc(-n2cc(CNCCCn3ccnc3C)c(-c3ccc(F)cc3)n2)cc1	HCMV antiviral -82, Pf growth 48h 2.3µM, Marburg entry inh inconclusive, HCV inhibitor inconclusive, Lassa entry inh inconclusive
Cc1cc(C)c(C)c(S(=O)(=O)Nc2ccc3cn[nH]c3c2)c1C	HCMV antiviral -84.3, Pf growth 48h inconclusive, HCV inhibitor 12.6µM, Pf growth 96h inconclusive (no result: Marburg entry inh, Lassa entry inh)
CC1Cc2cc(S(=O)(=O)N(Cc3ccccc3)C(C)C)ccc2N1C(=O)C1CCC1 (stereo not drawn)	Lassa entry inh inconclusive (no result: Pf growth 48h, Marburg entry inh, HCV inhibitor, Pf growth 96h)
Cc1ccsc1C(=O)N1CCC1(C)C(=O)NCC(C)(C)C (stereo not drawn)	none (no result: Pf growth 48h, Marburg entry inh, HCV inhibitor, Pf growth 96h, Lassa entry inh)
CCCCCCCCOC(=O)C[N+](C)(C)C/C=C(/C)Cl	Pf growth 48h 2.6µM, Pf growth 96h 4.1µM
COc1ccc(NC(=O)Nc2ccccc2OC)cc1	none (no result: Pf growth 96h)
CC(C)CCNC(=O)C1CCC(CNc2c(N3CCCC3)c(=O)c2=O)CC1 (stereo not drawn)	Pf growth 48h 11.7µM
COC(=O)C1=C(c2ccc(OC(F)(F)F)cc2)C[C@@H]2CC[C@H]1N2C(=O)N1CCC(C)CC1	HCMV antiviral -64, Pf growth 48h inconclusive, HCV inhibitor inconclusive, Pf growth 96h inconclusive (no result: Marburg entry inh, Lassa entry inh)
Cn1cccc1Cc1nnc(SCC(=O)N2CCCc3ccccc32)n1-c1ccc(F)cc1	Pf growth 48h inconclusive, Pf growth 96h 8.28µM
O=C1c2ccccc2NC2CCCCC12 (stereo not drawn)	Pf growth 48h 1.9µM
CCCOc1ccc(N2C(=O)CC(N(Cc3ccc(OC)cc3)C(=S)Nc3ccccc3)C2=O)cc1 (stereo not drawn)	Pf growth 48h inconclusive, Marburg entry inh inconclusive, Pf growth 96h inconclusive
COc1ccc(CCNC(=O)[C@@H](NC(=O)N2CC(=O)Nc3ccccc32)C(C)C)cc1OC	Pf growth 96h 11.7µM (no result: Marburg entry inh, Lassa entry inh)
CCOc1ccccc1C1NC(=O)NC(C)=C1C(=O)OC1CCCCC1 (stereo not drawn)	Pf growth 48h inconclusive, Lassa entry inh inconclusive (no result: Pf growth 96h)
CCN(c1cccc(C(F)(F)F)c1)S(=O)(=O)c1ccc2c(c1)CCN2C(=O)C1CC1	HCMV antiviral -82, Pf growth 48h inconclusive, Marburg entry inh inconclusive, HCV inhibitor inconclusive, Lassa entry inh inconclusive (no result: Pf growth 96h)
C#CCOCCOCCOCCNc1nc(N2CCN(C(=O)CCCCCCCCCCNC(=O)Cn3cc(CCCCCN)nn3)CC2)nc(N2CCN(C(=O)CCCCCCCCCCNC(=O)[C@@H](CCC(=O)O)n3cc(CCCCCN)nn3)CC2)n1	Pf growth 48h 13µM, Pf growth 96h inconclusive (no result: HCMV antiviral, Marburg entry inh, Lassa entry inh)
CCCCCn1c(=O)[nH]c2cc(C(=O)NCCN3CCC(C)CC3)ccc2c1=O	HCV inhibitor inconclusive, Lassa entry inh inconclusive (no result: HCMV antiviral)
Cc1nn(Cc2ccccc2Cl)c(C)c1C(=O)Nc1nnc(C2CC2)s1	HCMV antiviral -90, Pf growth 48h inconclusive, Marburg entry inh 0.89µM, Lassa entry inh inconclusive (no result: Pf growth 96h)
NC(=O)C(CCCCN1CCCCC1)(c1ccccc1)c1ccccc1	none (no result: Pf growth 48h, Pf growth 96h)
C[N+]1=C(/C=C/Nc2ccccc2Cl)C(C)(C)c2ccccc21	Pf growth 48h 11.7µM, Marburg entry inh inconclusive, HCV inhibitor inconclusive, Pf growth 96h inconclusive
O=S(=O)(Nc1ccc(N2CCOCC2)cc1)c1ccc(F)cc1	none
